Measured values taken from PubChem BioAssay (Tox21).
Inconclusive results are not listed. Activity calls are given as the source filed them. Unless noted, the call rests on the fitted dose curve; in most records, active means well fitted curve in the direction sought with a large enough effect in the repeat runs; inconclusive means weak or mixed curves; inactive means no such curve, though single readings can be large; an effect the other way counts as inactive or inconclusive.

Legend:
[1] = qHTS assay to identify small molecule antagonists of the retinoid acid receptor (RAR) signaling pathway - cell viability counter screen (AID 1159551); settings: C3RL4 cells viability, ATP luminescence (CellTiter-Glo), 6 h; series mostly up to 92.4 µM; further: nearly all actives have a fitted effect of over 35% in size
Summary of the method: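 Cytotoxicity counter screen in C3RL4 cells: 6 h compound exposure with 1 uM retinol (final), viability from cellular ATP by luminescence.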

[2] = qHTS assay to identify small molecule antagonists of the retinoic acid receptor (RAR) signaling pathway (AID 1159552; further: nearly all actives have a fitted effect of over 50% in size); settings: C3RL4 RARE luciferase reporter, retinol-stimulated, 6 h; series mostly up to 92.4 µM
Summary of the method: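 Retinol at 1 uM final stimulated RARE-luciferase expression in C3RL4 cells exposed to test compounds for 6 hr at 37 C. Reduced luminescence, read 30 min after detection reagent, indicated pathway antagonism.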

[3] = qHTS assay to identify small molecule agonists of the retinoic acid receptor (RAR) signaling pathway (AID 1159553); settings: C3RL4 RARE luciferase reporter, agonist, 6 h; series mostly up to 73.3 µM
Summary of the method: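 Agonist activity was scored in C3RL4 cells bearing a retinoic acid response element luciferase construct. Cells were treated with compounds for 6 hr at 37 C, and luciferase signal was measured as luminescence.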

[4] = qHTS assay to identify small molecule antagonists of the estrogen related receptor (ERR) signaling pathway from Tox21 library - cell viability counter screen (AID 1224834); settings: ERR reporter cells viability, CellTiter-Fluor, 17.5 h; series mostly up to 92.4 µM; further: nearly all actives have a fitted effect of over 30% in size
Summary of the method: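 Cytotoxicity of test substances is gauged in the same ERR cells used for the antagonist screen, after 17.5 h of compound treatment at 37 C, by CellTiter-Fluor fluorescence measured after 30 min.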

[5] = target: Luciferin 4-monooxygenase (Photinus pyralis) (UniProt P08659); assay: qHTS assay to identify small molecule inhibitors of firefly luciferase (AID 1224835); further: nearly all actives have a fitted effect of over 25% in size; settings: purified P. pyralis luciferase, luminescence inhibition; series mostly up to 115 µM
Sequence of Luciferin 4-monooxygenase (Photinus pyralis) (P08659 whole entry, looked up): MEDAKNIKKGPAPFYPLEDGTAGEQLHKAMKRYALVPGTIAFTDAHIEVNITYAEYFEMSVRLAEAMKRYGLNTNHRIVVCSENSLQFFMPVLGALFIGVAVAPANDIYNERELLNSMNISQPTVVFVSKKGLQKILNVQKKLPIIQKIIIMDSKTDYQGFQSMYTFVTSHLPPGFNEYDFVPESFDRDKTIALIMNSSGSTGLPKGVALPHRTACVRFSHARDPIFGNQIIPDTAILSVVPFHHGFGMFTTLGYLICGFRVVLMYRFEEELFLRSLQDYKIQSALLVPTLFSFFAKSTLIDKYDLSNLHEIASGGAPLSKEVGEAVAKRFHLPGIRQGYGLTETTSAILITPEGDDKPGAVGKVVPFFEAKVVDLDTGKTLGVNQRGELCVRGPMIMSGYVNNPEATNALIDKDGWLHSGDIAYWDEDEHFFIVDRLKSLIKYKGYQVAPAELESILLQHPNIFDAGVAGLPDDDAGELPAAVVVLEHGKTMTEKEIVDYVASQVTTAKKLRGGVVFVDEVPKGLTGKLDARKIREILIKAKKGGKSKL
Summary of the method: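 Quantitative HTS format; KM concentrations of both substrates. Purified P. pyralis FLuc activity quantified from luminescence images.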

[6] = qHTS assay to identify small molecule agonists of the constitutive androstane receptor (CAR) signaling pathway - cell viability counter screen (AID 1224836); settings: HepG2-CYP2B6-hCAR viability, CellTiter-Fluor, 23 h, PK11195 added to every well; series mostly up to 92.4 µM; further: nearly all actives have a fitted effect of over 45% in size
Summary of the method: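 Cells were seeded and incubated 4 hrs. Compounds were added across 15 concentrations together with PK11195 at 0.75 uM final. Plates were incubated 23 hrs at 37 C. CellTiter-Fluor was added and fluorescence measured.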

[7] = qHTS assay to identify small molecule antagonists of the constitutive androstane receptor (CAR) signaling pathway - cell viability counter screen (AID 1224837); settings: HepG2-CYP2B6-hCAR viability, CellTiter-Fluor, 23 h, co-treated with 50 nM CITCO; series mostly up to 92.4 µM; further: nearly all actives have a fitted effect of over 45% in size
Summary of the method: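 Multiplexed cytotoxicity read-out for the CAR antagonist screen: double-stable HepG2-CYP2B6-hCAR cells co-treated with 50 nM CITCO (final) and compound over 15 concentrations, incubated 23 hr, then assessed by CellTiter-Fluor fluorescence.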

[8] = qHTS assay to identify small molecule antagonists of the estrogen related receptor signaling pathway with the pleiotropic PPARgamma coactivator (PGC) from Tox21 10K library - cell viability counter screen (AID 1224840; active means well fitted cell-killing curve with a large enough effect in the repeat runs, not every such curve was filed as active; further: nearly all actives have a fitted effect of over 40% in size); settings: PGC/ERR reporter cells viability, CellTiter-Fluor, 17.5 h; series mostly up to 92.4 µM
Summary of the method: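 Step one, plate 2,000 PGC/ERR cells per well; step two, incubate 6 h at 37 C/5% CO2; step three, pin-transfer compounds; step four, incubate 17.5 h; step five, add CellTiter-Fluor and read fluorescence after 30 min.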

[9] = target: Thyrotropin receptor (Homo sapiens) (UniProt P16473); assay: qHTS assay to identify small molecule agonists of the thyroid stimulating hormone receptor (TSHR) signaling pathway (AID 1224843; calls by dose curve; further: nearly all actives have a fitted effect of over 45% in size); settings: TSHR-HEK293 cells, cAMP HTRF, agonist mode, 30 min; series mostly up to 92.4 µM
Sequence of Thyrotropin receptor (Homo sapiens) (P16473 whole entry, looked up): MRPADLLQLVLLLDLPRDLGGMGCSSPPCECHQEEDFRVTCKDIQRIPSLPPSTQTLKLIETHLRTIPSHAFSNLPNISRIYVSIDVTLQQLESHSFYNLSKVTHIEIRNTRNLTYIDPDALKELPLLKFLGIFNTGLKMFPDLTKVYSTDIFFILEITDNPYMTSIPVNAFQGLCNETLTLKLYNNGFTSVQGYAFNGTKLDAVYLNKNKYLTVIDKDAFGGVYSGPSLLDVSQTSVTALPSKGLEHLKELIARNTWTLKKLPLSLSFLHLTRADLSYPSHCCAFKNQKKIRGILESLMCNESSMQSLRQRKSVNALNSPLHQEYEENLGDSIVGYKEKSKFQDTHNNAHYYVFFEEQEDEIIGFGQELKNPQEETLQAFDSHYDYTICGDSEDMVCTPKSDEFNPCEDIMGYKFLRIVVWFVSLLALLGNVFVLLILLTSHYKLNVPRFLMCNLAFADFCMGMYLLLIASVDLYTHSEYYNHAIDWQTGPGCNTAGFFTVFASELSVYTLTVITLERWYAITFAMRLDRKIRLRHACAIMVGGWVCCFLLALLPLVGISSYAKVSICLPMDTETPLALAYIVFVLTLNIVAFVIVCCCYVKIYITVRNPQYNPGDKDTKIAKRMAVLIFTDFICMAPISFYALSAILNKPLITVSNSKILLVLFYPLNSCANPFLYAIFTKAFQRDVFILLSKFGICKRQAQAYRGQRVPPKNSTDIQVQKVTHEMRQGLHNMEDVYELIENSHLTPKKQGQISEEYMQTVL
Summary of the method: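 Cell line HEK293 with TSHR; density 800/well. Exposure 30 min RT. Readout HTRF cAMP (cAMP-d2/anti-cAMP-cryptate), 1 h RT before reading.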

[10] = qHTS assay to identify small molecule agonists of the hypoxia (HIF-1) signaling pathway - cell viability counter screen (AID 1224844; calls by dose curve; further: nearly all actives have a fitted effect of over 50% in size); settings: HRE-bla ME-180 viability, CellTiter-Glo luminescence, 17 h; series mostly up to 76.8 µM
Summary of the method: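 Tox21 10K compounds were added to HRE-bla ME-180 cells (0.5% dialyzed FBS) and incubated 17 hrs at 37C; ATP-based CellTiter-Glo luminescence then reported cell viability in the same wells.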

[11] = qHTS assay to identify small molecule agonists of H2AX (AID 1224845; active means well fitted activation curve with a large enough effect in the signal ratio in the repeat runs, not every such curve was filed as active; the % refers to the signal ratio); settings: CHO-K1 phospho-H2AX Ser139 HTRF, 3 h; series mostly up to 154 µM
Summary of the method: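 Wild-type CHO-K1 cells plated overnight, then exposed 3 hr at 37C to compounds at 15 concentrations (0.76% DMSO). Lysed, then HTRF anti-pH2AX(S139)-cryptate/anti-H2AX-d2 detection after 24 hr at room temperature; emissions 665 and 620 nm.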

[12] = qHTS assay to identify small molecule agonists of the hypoxia (HIF-1) signaling pathway (AID 1224846; active means well fitted activation curve with a large enough effect in the signal ratio in the repeat runs, not every such curve was filed as active; the % refers to the signal ratio); settings: HRE-bla ME-180 cells, beta-lactamase ratio, 17 h; series mostly up to 76.8 µM
Summary of the method: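 Steps: seed ME-180 HRE-bla cells (2,000/well, 0.5% dialyzed FBS); incubate 5 hrs at 37C; pin-transfer compounds or DMSO; incubate 17 hrs; add LiveBLAzer B/G substrate CCF4-AM; measure reporter activation by FRET.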

[13] = qHTS assay to identify small molecule agonists of H2AX - cell viability counter screen (AID 1224847; calls by dose curve; further: top concentration of the series differs between compounds; nearly all actives have a fitted effect of over 30% in size); settings: CHO-K1 viability, CellTiter-Glo luminescence, 3 h; series mostly up to 154 µM
Summary of the method: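 Cytotoxicity counter screen in wild-type CHO-K1 cells: a 3 hr compound treatment at 37C across 15 concentrations, followed by CellTiter-Glo luminescence to gauge viable cells.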

[14] = qHTS RealTime-Glo MT Cell Viability Assay in HepG2 cells - 24 hour (AID 1224867); settings: RealTime-Glo luminescence; series mostly up to 76.8 µM; further: nearly all actives have a fitted effect of over 50% in size
Summary of the method: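 qHTS, HepG2, 600 cells/well, RealTime-Glo (NanoLuc + prosubstrate) added with cells; 5 h preincubation; DMSO compound addition; 37 C; luminescence at 0/8/16/24/32/40 h.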

[15] = qHTS assay to identify small molecule antagonists of the estrogen related receptor signaling pathway with the pleiotropic PPARgamma coactivator (PGC) from Tox21 10K library (AID 1224841; call rule not given here; further: actives are mostly falling curves and most rising ones were filed inactive; nearly all actives have a fitted effect of over 50% in size); settings: PGC/ERR reporter cell line, ONE-Glo luciferase, 18 h; series mostly up to 92.4 µM
Summary of the method: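 Antagonism in this quantitative HTS is taken from loss of luciferase signal in PGC/ERR cells. Cells (2,000/well) are treated with compounds in DMSO after a 6 h settling period and read by One-Glo luminescence after 18 h.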

[16] = qHTS assay to identify small molecule agonists of the estrogen related receptor signaling pathway with the pleiotropic PPARgamma coactivator (PGC) from Tox21 10K library (AID 1224842); settings: PGC/ERR reporter cell line, luciferase ONE-Glo, 18 h; series mostly up to 92.4 µM; further: nearly all actives have a fitted effect of over 15% in size
Summary of the method: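 PGC/ERR reporter cells (NTP line) were seeded 2,000 per well, rested 6 h at 37 C/5% CO2, then pin-dosed with compounds in DMSO for 18 h at 37 C; luciferase read by One-Glo luminescence after 30 min at room temperature.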

[17] = qHTS assay to identify small molecule antagonists of the estrogen related receptor (ERR) signaling pathway from Tox21 library (AID 1224848); settings: ERR reporter cell line, luciferase antagonist mode, 18 h; series mostly up to 92.4 µM; further: nearly all actives have a fitted effect of over 50% in size
Summary of the method: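 Screening used an ERR reporter line supplied by NTP, exposed for 18 h at 37 C to library compounds delivered in DMSO. Signal was luciferase luminescence developed with ONE-Glo at room temperature for 30 min.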

[18] = qHTS assay to identify small molecule agonists of the estrogen related receptor (ERR) signaling pathway from Tox21 library (AID 1224849; calls by dose curve; further: nearly all actives have a fitted effect of over 15% in size); settings: ERR reporter cell line, ONE-Glo luciferase, 18 h; at 92.4 µM (top of the series) unless noted
Summary of the method: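 Agonist signal is luciferase luminescence from an ERR reporter cell line treated 18 h at 37 C with DMSO-dissolved compounds, read 30 min after ONE-Glo addition at room temperature.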

[19] = target: Nuclear receptor subfamily 1 group I member 3 (Homo sapiens) (UniProt Q14994); assay: qHTS assay to identify small molecule agonists of the constitutive androstane receptor (CAR) signaling pathway (AID 1224839); settings: HepG2 hCAR CYP2B6-luciferase, agonist mode, 24 h; series mostly up to 92.4 µM;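 further: HepG2 cells stably carrying human CAR and a CYP2B6 luciferase reporter; nearly all actives have a fitted effect of over 15% in size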
Sequence of Nuclear receptor subfamily 1 group I member 3 (Homo sapiens) (Q14994 whole entry, looked up): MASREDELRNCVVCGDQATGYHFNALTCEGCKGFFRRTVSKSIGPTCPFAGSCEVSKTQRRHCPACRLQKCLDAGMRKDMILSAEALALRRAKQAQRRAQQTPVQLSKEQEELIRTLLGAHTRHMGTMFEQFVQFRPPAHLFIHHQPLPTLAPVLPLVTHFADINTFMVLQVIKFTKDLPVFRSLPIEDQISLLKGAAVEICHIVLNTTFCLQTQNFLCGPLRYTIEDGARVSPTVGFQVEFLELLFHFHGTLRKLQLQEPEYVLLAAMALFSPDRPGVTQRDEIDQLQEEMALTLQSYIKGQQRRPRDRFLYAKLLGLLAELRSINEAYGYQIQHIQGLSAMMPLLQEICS
Summary of the method: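 Cells were plated and incubated 4 hrs, then dosed with compounds at 15 concentrations. PK11195 was added to 0.75 uM final. After 24 hrs at 37 C, luciferase luminescence was measured.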
On the % scale 0 is the no-effect control and ±100 the full control effect.

CCOC(=O)[C@H](CCc1ccccc1)N[C@H]1CS[C@H](c2cccs2)CN(CC(=O)O)C1=O
inactive: outcome [1] | outcome [2] | Potency [3] | outcome [4] | Potency [5] | outcome [6] | outcome [7] | outcome [8] | Potency [9] | outcome [10] | outcome [11] | outcome [12] | outcome [13] | outcome [14]

CC(C)c1cc(C(C)C)cc(C(C)C)c1
inactive: outcome [1] | outcome [2] | Potency [3] | outcome [4] | Potency [5] | outcome [6] | outcome [7] | outcome [8] | Potency [15] | Potency [16] | outcome [11] | outcome [12] | outcome [13] | outcome [17] | activity change, positive = activation [18] 7.19% | outcome [14]

CC(C)(C)C(=O)CC(=O)C(C)(C)C
inactive: outcome [1] | outcome [2] | Potency [3] | outcome [4] | Potency [5] | outcome [6] | outcome [7] | outcome [8] | Potency [16] | Potency [9] | outcome [11] | outcome [12] | outcome [13] | outcome [17] | activity change, positive = activation [18] 3.23% | outcome [14]

COCc1nnc(-c2ccc[n+]([O-])c2)n1-c1c(Cl)c(Cl)cc2[nH]c(=O)c(=O)[nH]c12
inactive: outcome [1] | outcome [2] | Potency [3] | outcome [4] | Potency [5] | outcome [6] | outcome [7] | outcome [8] | Potency [9] | outcome [10] | outcome [11] | outcome [12] | outcome [13] | outcome [14]

CCC(=O)OCCOc1ccccc1
inactive: outcome [1] | outcome [2] | Potency [3] | outcome [4] | Potency [5] | outcome [6] | outcome [7] | outcome [8] | Potency [9] | outcome [10] | outcome [11] | outcome [12] | outcome [13] | outcome [14]

CCCC(C)C(O)CC (configuration not stated)
inactive: outcome [1] | outcome [2] | Potency [3] | outcome [4] | Potency [5] | outcome [6] | outcome [7] | outcome [8] | Potency [15] | Potency [16] | Potency [9] | outcome [10] | outcome [11] | outcome [12] | outcome [13] | outcome [17] | activity change, positive = activation [18] -0.957% | outcome [14]

Cc1ccc2cccnc2c1
inactive: outcome [1] | outcome [2] | Potency [3] | outcome [4] | Potency [5] | outcome [6] | outcome [7] | Potency [19] | outcome [8] | outcome [11] | outcome [13] | outcome [14]

CC12CCCC=C1C(=O)OC2=O (configuration not stated)
inactive: outcome [1] | outcome [2] | Potency [3] | outcome [4] | Potency [5] | outcome [6] | outcome [7] | outcome [8] | Potency [9] | outcome [10] | outcome [11] | outcome [12] | outcome [13] | outcome [14]

C=CC(=O)OCC[N+](C)(C)C
inactive: outcome [1] | outcome [2] | Potency [3] | outcome [4] | Potency [5] | outcome [6] | outcome [7] | outcome [8] | Potency [9] | outcome [10] | outcome [11] | outcome [13] | outcome [14]

CCC(C)SSC(C)CC (configuration not stated)
inactive: outcome [1] | outcome [2] | Potency [3] | outcome [4] | Potency [5] | outcome [6] | outcome [7] | outcome [8] | Potency [9] | outcome [10] | outcome [11] | outcome [12] | outcome [13] | outcome [14]

CC(=O)Nc1ccc(S(=O)(=O)Nc2cc(C)on2)cc1
inactive: outcome [1] | outcome [2] | Potency [3] | outcome [4] | Potency [5] | outcome [6] | outcome [7] | outcome [8] | Potency [9] | outcome [10] | outcome [11] | outcome [13] | outcome [14]

CCCCCCCCCCCCCCCC/C=C/C1CC(=O)OC1=O (configuration not stated)
inactive: outcome [1] | outcome [2] | Potency [3] | outcome [4] | Potency [5] | outcome [6] | outcome [7] | outcome [8] | Potency [9] | outcome [10] | outcome [11] | outcome [12] | outcome [13] | outcome [14]
